Experiments:
Conditions in all cases: concentration: 1 μM, replicates: in singlicate; n = 1
[1] = test system: T1, NDR1
T1 construct: gene STK38

[2] = test system: NDR2
[3] = test system: NEK10
[4] = test system: NEK11
[5] = test system: NEK1
[6] = test system: NEK2
[7] = test system: NEK3
[8] = test system: NEK4
[9] = test system: NEK5
[10] = test system: NEK6
[11] = test system: NEK7
[12] = test system: NEK9
[13] = test system: T2, NIK
T2 construct: gene MAP3K14

[14] = test system: T3, NIM1
T3 construct: gene MGC42105

[15] = test system: NLK
[16] = test system: T4, OSR1
T4 construct: gene OXSR1

[17] = test system: PAK1
[18] = test system: PAK2
[19] = test system: PAK3
[20] = test system: PAK4
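Also: KINOMEscan kinase panel screen.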

SMILES | %Inh [1] [%] | %Inh [2] [%] | %Inh [3] [%] | %Inh [4] [%] | %Inh [5] [%] | %Inh [6] [%] | %Inh [7] [%] | %Inh [8] [%] | %Inh [9] [%] | %Inh [10] [%] | %Inh [11] [%] | %Inh [12] [%] | %Inh [13] [%] | %Inh [14] [%] | %Inh [15] [%] | %Inh [16] [%] | %Inh [17] [%] | %Inh [18] [%] | %Inh [19] [%] | %Inh [20] [%]
Cn1cncc1-c1ccc2ncnc(Nc3ccc(OCc4ccccc4)cc3)c2c1 [GW320571] | 0 | 0 | 3 | 0 | 0 | 0 | 0 | 11 | 0 | 6 | 0 | 12 | 0 | 19 | 11 | 19 | 0 | 0 | 2 | 0
Nc1ncnc2[nH]c(-c3ccccc3)nc12 [AH5015] | 0 | 0 | 49 | 71 | 4 | 18 | 53 | 26 | 32 | 0 | 7 | 1 | 50 | 21 | 0 | 17 | 30 | 48 | 100 | 0
COc1ccc(CNC(=O)NC2CCN(c3ccnc(Nc4cc(OC)c(OC)c(OC)c4)n3)C2)cc1 (stereo not drawn) [GSK1379748] | 21 | 44 | 6 | 18 | 8 | 0 | 20 | 30 | 93.1 | 0 | 15 | 15 | 25 | 0 | 17 | 0 | 3 | 0 | 0 | 0
Cc1cccc(-c2nc(-c3ccc(S(C)(=O)=O)cc3)sc2-c2ccnc(NCCc3ccccc3)c2)c1 | 1 | 0 | 14 | 0 | 0 | 0 | 30 | 0 | 2 | 0 | 0 | 0 | 0 | 0 | 11 | 0 | 18 | 20 | 0 | 1
COc1cc2nccc(Nc3ccc(NC(=O)c4ccc(C)cc4)c(O)c3)c2cc1OC.Cl [GW440132] | 0 | 0 | 0 | 0 | 2 | 0 | 0 | 0 | 14 | 0 | 0 | 14 | 15 | 7 | 0 | 17 | 0 | 0 | 22 | 0
CC1=C(C(=O)Nc2cc3cn[nH]c3cc2F)C(c2ccc(C(F)(F)F)cc2)CC(=O)N1 (stereo not drawn) [GSK429286] | 23 | 0 | 7 | 0 | 0 | 0 | 6 | 24 | 0 | 0 | 0 | 0 | 27 | 12 | 13 | 18 | 0 | 4 | 45 | 0
Cl.Oc1ccc(-c2nc(-c3ccccc3)[nH]c2-c2ccncc2)cc1 [SB-428218] | 12 | 5 | 9 | 24 | 0 | 3 | 15 | 29 | 6 | 0 | 0 | 0 | 74 | 38 | 45 | 0 | 55 | 55 | 20 | 0
Cl.O=C(Nc1cccc(-c2nn3ncccc3c2-c2ccnc(Nc3cccnc3)n2)c1)c1c(F)cccc1F [GSK312879] | 0 | 0 | 7 | 0 | 0 | 14 | 0 | 23 | 0 | 0 | 7 | 0 | 24 | 11 | 15 | 23 | 15 | 19 | 9 | 0
COc1ccc2nc(-c3cccc(C)n3)nc(Nc3ccncc3)c2c1 [GSK204919] | 0 | 0 | 3 | 7 | 0 | 0 | 0 | 11 | 17 | 0 | 0 | 0 | 0 | 0 | 52 | 10 | 8 | 14 | 7 | 0
